# High-throughput results: PubChem BioAssay, several laboratories
# This excerpt belongs to a sample that is enriched for hits.
# RmlCD inh mix: RmlC/RmlD inhibition, mixture screen; inhibition, % at 5.5 µM; 0.39% of 110,000 active; RmlC/RmlD coupled enzyme inhibition, 384-well mixture HTS; AID 1532; in the data active = inhibition above about 30%, passing the limit was not always enough
# RT RNaseH block: inhibitors of HIV-1 reverse transcriptase RNase H | AID 565 | RT-RNase H RNA/DNA duplex cleavage, fluorescence | P04585 | 1.9% of 65,000 active | inhibition, % at 10 µM; in the data active = inhibition above about 50%
# RmlCD artifact: counter-screen for RmlC/RmlD inhibitors: fluorescence artifact | shares compounds with RmlCD inh mix | RmlC/RmlD assay fluorescence artifact counter-screen | calls only | 96% of 360 active | AID 1696; call rule not given here;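 note: compound alone with no enzyme and no substrates present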
# Active calls of the source: *; i = inactive; nt = no result shown; + = active, no number.
SMILES,RmlCD inh mix,RT RNaseH block,RmlCD artifact
O=C(CSc1nnc(CNC(=O)c2ccccc2F)o1)c1ccccc1,5,-14,nt
CN(C(=O)c1ccno1)c1nnc(-c2ccccn2)s1,+,-11,+
COc1ccc(-c2nc(C#N)c(N3CCC(C(N)=O)CC3)o2)cc1,50*,nt,+
O=C1CC(NCc2ccncc2)C(=O)N1c1ccc(Cl)cc1 (stereo unspecified),-13,-1,nt
Cc1ccc2oc(=O)c3cnn(CC(=O)N4CCCc5ccccc54)c3c2c1,-9,-12,nt
CCC(=O)Nc1sc2c(c1C(=O)N(C)C)CCCCC2,-4,nt,nt
CN1CC2(Cc3c1ccc1ccccc31)C(=O)OC(C)(C)OC2=O,+,3,+
O=c1c2c3c(sc2nc2sc(CN4CCOCC4)cn12)CCCC3,-9,-6,nt
O=C(Oc1ccc2c3c(c(=O)oc2c1)CCCC3)c1ccco1,110*,-11,+
CCC(=O)c1cc2c(C)cc(=O)oc2c(C)c1O,12,-4,nt
C#Cc1ccc([C@@H]2C=C(C(=O)NC3CC3)O[C@H](OCCCCO)C2)cc1,-13,nt,nt
COc1ccc(-c2c(C)oc3c(CN4CCN(CCO)CC4)c(O)ccc3c2=O)cc1OC,nt,-4,nt
COc1ccc(NC(=O)C(C)Oc2ccc(/C(C)=N\O)cc2)cc1 (stereo unspecified),nt,0,nt
CCOc1cc(/C=C2/C(=N)N3OC(C)=CC3=NC2=O)ccc1OCCOc1ccccc1,10,nt,nt
CCOc1cc(-c2nc3c(C)cccn3c2NCC2CCCO2)ccc1O (stereo unspecified),44*,-9,+
Cn1c2ccccc2c2nnc(SCN3C(=O)c4ccccc4C3=O)nc21,nt,-2,nt
O=C1c2ccccc2C(=O)C1c1ccnc2ccccc12,-9,nt,nt
CCOc1c2ccc(C(=O)NCc3ccc4c(c3)OCO4)cc2nn1CCOC,14,nt,nt
CCNc1nc(NCC)nc(N(C)N)n1,5,nt,nt
COC(=O)CSc1ccccc1C(=O)OC,22,-15,nt
CCN1CCN(C(c2cccs2)C(C)NC(=O)c2cccnc2)CC1 (stereo unspecified),-7,3,nt
CC(C)C(CO)NC(=O)CC(=O)NC(CO)C(C)C (stereo unspecified),3,-5,nt
COC(=O)c1ccc(COc2ccccc2/C=N/NS(=O)(=O)c2ccc(C)cc2)cc1,-9,nt,nt
CCN(CC)c1ccc(C(=O)OCC(=O)N2CCN(c3ccccc3)CC2)cc1,4,-10,nt
O=C(CCCO)CCCCCCCCC[C@H]1N[C@H](CO)[C@@H](O)[C@@H]1O,-2,nt,nt
SMILES,RmlCD inh mix,RT RNaseH block,RmlCD artifact
C#CCNC(=O)C1=C[C@@H](c2ccc(Br)cc2)C[C@@H](OCCCCO)O1,-1,nt,nt
COCCNC(=O)C1Nc2ccc(C(F)(F)F)cc2C2C=CCC12 (stereo unspecified),4,nt,nt
Cc1ccc(-c2nc(CS(=O)CC(=O)NC3CCC(C)CC3)c(C)o2)cc1 (stereo unspecified),10,-4,nt
Cc1c(Cc2ccccc2)c(=O)oc2c(CN(C)C)c(O)c(Cl)cc12,145*,-9,+
CCc1ccc(NCc2cc3c(C)nn(-c4ccccc4)c3[nH]c2=O)cc1,-4,nt,nt
CCc1c(C(=O)Nc2ccncc2)csc1C,8,2,nt
CC(=O)Oc1ccc2c(C)cc(=O)oc2c1,+,nt,+
Cc1cc(C)c(S(=O)(=O)ON2C(=O)c3ccccc3C2=O)cc1C,146*,nt,+
CCOC(=O)c1cc2c(=O)n3cccc(C)c3nc2n(Cc2ccco2)c1=NC(=O)c1ccccc1,36*,nt,+
COC(=O)Cc1c(C)c2c(OCc3nn[nH]n3)cc(C)cc2oc1=O,38*,-3,+
O=C1OCC2OC(O)C(O)C(O)C2OC(=O)c2cc(O)c(O)c(O)c2-c2c(O)c(O)c3oc(=O)c4c(c(O)c(O)c5oc(=O)c2c3c54)-c2c1cc(O)c(O)c2O (stereo unspecified),35*,nt,+
CCN1C(=O)N(CC)C2C1N(C(C)=O)C(=O)N2C(C)=O (stereo unspecified),-5,-4,nt
O=C(c1ccc(-c2cccc(C(F)(F)F)c2)o1)N1CCOCC1,-10,-32,nt
CCOC(=O)[C@@H]1[C@H]2COc3ccccc3[C@@H]2N2C(=O)N(c3ccc(F)cc3)C(=O)[C@]12C,-14,nt,nt
CC1CCN(C(=O)c2cc(F)c(F)cc2Cl)CC1,-13,nt,nt
Cn1c(N2C(=O)CC(Cc3ccccc3)C2=O)nc2ccccc21 (stereo unspecified),6,nt,nt
Cc1ccc2nc3c(cc(C(=O)NCC4CCCO4)c(=N)n3CCCOC(C)C)c(=O)n2c1 (stereo unspecified),126*,1,+
c1ccc(CCn2c(C3CC3)nc3ccccc32)cc1,7,nt,nt
COc1ccc2c(c1[N+](=O)[O-])CCC/C2=N/OC(=O)c1cccc2ccccc12,-5,nt,nt
